{"source": "ChEMBL document CHEMBL4513216", "about": "“Probing the Open Global Health Chemical Diversity Library for Multistage-Active Starting Points for Next-Generation Antimalarials” (ACS Infect Dis, 2020)", "note": "Screen size: about 69,000 compounds; about 8,600 (12%) showed an effect of 50% or more. The entries come from a sample that favours strong results as a whole."}
{"test_system": "Plasmodium berghei", "assay": "Screen against P. berghei liver stage (PbLuc), transformed with Luciferase, at 10uM", "assay_type": "functional, HepG2", "details": "tested at 10 uM", "units": {"INHIBITION": "%"}}
{"compound": "CN(Cc1ccc(F)cc1)C(=O)CN1CCCCC1Cn1cncn1", "note": "(stereo unspecified)", "INHIBITION": 48.4}
{"compound": "CCc1ccc2c(c1)C(CCNC(=O)Cc1cccc(F)c1)C(=O)N2", "note": "(stereo unspecified)", "INHIBITION": 37.8}
{"compound": "Cc1cnn(CC2CCCCN2Cc2c(C)noc2C)c1", "note": "(stereo unspecified)", "INHIBITION": 26.09}
{"compound": "Cn1cnc2c1C(COCC1CCOCC1)CN(C1CCOCC1)C2", "note": "(stereo unspecified)", "INHIBITION": -0.569}
{"compound": "Cc1csc(N2CCN(CC(=O)Nc3cccnc3)CC2C)n1", "note": "(stereo unspecified)", "INHIBITION": 11.9}
{"compound": "CCN(Cc1cccc2c1OCCO2)C(=O)NC(C)(C)C", "INHIBITION": 51.1}
{"compound": "O=C(Nc1c(N2CCCC2)cccc1N1CCCC1)c1cnccn1", "INHIBITION": 48}
{"compound": "Nc1nc2c(c(N3CCN(C(=O)c4cccs4)CC3)n1)CCCC2", "INHIBITION": 72.5}
{"compound": "O=C(NCc1ccccc1F)N1CCCCC1C1OCCO1", "note": "(stereo unspecified)", "INHIBITION": -6.88}
{"compound": "Cc1cccc(C(=O)N2CCN(S(C)(=O)=O)[C@@H](C)C2)c1Cl", "INHIBITION": 22.6}
{"compound": "COc1cc2ncn(Cc3ncc[nH]3)c(=O)c2cc1OC", "INHIBITION": 64.1}
{"compound": "CC(=O)N1CC2(CCN(c3nccc4ccccc34)CC2)CC1C(=O)O", "note": "(stereo unspecified)", "INHIBITION": 29.2}
{"compound": "CN(Cc1ccccc1C(F)(F)F)C(C(N)=O)c1ccccc1", "note": "(stereo unspecified)", "INHIBITION": 36.3}
{"compound": "CC(C)N(CCO)C(=O)C1CCC(=O)N(CCc2ccc(Cl)cc2)C1", "note": "(stereo unspecified)", "INHIBITION": 26.6}
{"compound": "Cc1nc(C)c(C(=O)N2CCc3[nH]nc(COc4ccccc4)c3C2)s1", "INHIBITION": 49.5}
{"compound": "CNS(=O)(=O)CCCn1nnc(-c2ccc(F)c(C)c2)n1", "INHIBITION": -6.51}
{"compound": "CC(C)(C)c1nc(CNc2ccccc2SCCC(N)=O)cs1", "INHIBITION": 77.4}
{"compound": "Cc1ccc2c(c1)cc(CN1CC[C@](C)(O)[C@H](C)C1)n2C", "INHIBITION": 42.1}
{"compound": "N#CCSCCCN1CCN(C(=O)c2cccc(Cl)c2)CC1", "INHIBITION": 10.7}
{"compound": "Cc1nc(C)n(CC2CN(CCOc3cccc(F)c3)CCO2)n1", "note": "(stereo unspecified)", "INHIBITION": -21.7}
{"compound": "CCN1CCC(NC(=O)CN2CCCCC2Cn2cncn2)CC1", "note": "(stereo unspecified)", "INHIBITION": -36.1}
{"compound": "CCc1nc(C)c(C(=O)N(C)Cc2cnc3ccccn23)o1", "INHIBITION": 10.6}
{"compound": "Cc1nc(NCC2CC2)nc2c1COCC21CCN(C(=O)C(C)(C)C)C1", "note": "(stereo unspecified)", "INHIBITION": 49.7}
{"compound": "CSc1ccc(C(C(=O)O)N2CCCC2)cc1", "note": "(stereo unspecified)", "INHIBITION": 34.9}
{"compound": "CCCn1cc(S(=O)(=O)N[C@H]2CN(CCO)C[C@@H]2C2CC2)cn1", "INHIBITION": 92.1}
{"compound": "Cc1c(C(=O)N2CCC(C(=O)c3nc4ccccc4s3)CC2)cnn1C", "INHIBITION": 11.025}
{"compound": "c1ccc(Cc2nc(CNC3CCOC4(CCOCC4)C3)no2)cc1", "note": "(stereo unspecified)", "INHIBITION": -40.7}
{"compound": "CC(C)CN1C(=O)C[C@@H]2[C@@H]1CCN2Cc1cccc(C#N)c1", "INHIBITION": 63.7}
{"compound": "CC1(c2nccs2)CCN(C(=O)CC2CCOCC2)CC1", "INHIBITION": -1.25}
{"compound": "CC(C)c1cc(N2CCC(CCC(=O)NC3CC3)CC2)n2nccc2n1", "INHIBITION": 33.5}
{"compound": "O=S(=O)(c1cccs1)N1CCCC(c2nccs2)C1", "note": "(stereo unspecified)", "INHIBITION": -27.4}
